Experimental data from PubChem BioAssay (NCI).
About 83,000 compounds went through this panel and 20% of them were active in at least one assay; those are over-represented in the sample as a whole.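 Results are percent growth after 48 hours of single-concentration exposure. 100 means growth as in untreated cells, lower positive values show inhibition; negative values down to -100 show cell death.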 Unmarked numbers belong to inactive results. Activity calls are given as the source filed them. How the source made its calls: active means growth percent below 10; inactive means the rest.

Legend:
Assay in all cases: NCI-60 one-dose screen, 48 h (100 = growth as untreated, 0 = no growth, -100 = all killed)
Details in all cases: 10 µM unless noted
NCI-H23 lung = system: NCI-H23 lung
NCI-H226 lung = system: NCI-H226 lung
NCI-H322M lung = system: NCI-H322M lung
NCI-H460 lung = system: NCI-H460 lung
HOP-92 NSCLC = system: HOP-92 NSCLC
NCI-H522 lung = system: NCI-H522 lung
A549/ATCC NSCLC = system: A549/ATCC NSCLC
786-0 renal = system: 786-0 renal
COLO 205 colon = system: COLO 205 colon
HOP-62 NSCLC = system: HOP-62 NSCLC

SMILES | growth (NCI-H23 lung) | growth (NCI-H226 lung) | growth (NCI-H322M lung) | growth (NCI-H460 lung) | growth (HOP-92 NSCLC) | growth (NCI-H522 lung) | growth (A549/ATCC NSCLC) | growth (786-0 renal) | growth (COLO 205 colon) | growth (HOP-62 NSCLC) [%]
NS(=O)(=O)c1ccc(-n2cc(-c3cccc(NC(=O)c4cc(N5CCOCC5)cc(C(F)(F)F)c4)c3)nn2)cc1 | 54.7% | 26.2% | 71.4% | 64.3% | 9.47% (active) | 38.2% | 76.7% | 44.9% | 76.9% | 
COc1ccc2nc(Nc3cccc(NC(=O)c4ccc(CN5CCCN(C)CC5)c(C(F)(F)F)c4)c3)ccc2c1 | -71.9% (active) | -39.8% (active) | -86.4% (active) | 8.75% (active) | -53.1% (active) | -50.7% (active) | -24.8% (active) | -73.4% (active) | -31.7% (active) | 
CC1=C(C(=O)c2ccccc2)C(c2cccc3ccccc23)n2c(nc3ccccc32)N1 (stereo not drawn) | 56.5% | 50% | 87.5% | 87% | 60.4% | 66.5% | 40.8% | 70.6% | 65.3% | 
CC12CC[C@@H]3[C@]4(C)COC(c5cn[nH]c5-c5ccc(Cl)cc5)O[C@@H]4CC[C@@]3(C)[C@@H]1CC(C1=CCOC1=O)O2 (stereo partly drawn) | 51.9% | 45.5% | 58.2% | 29.8% |  | 20.9% | 34% | 57.1% | 10.3% | 62.7
O=C(C1=CNC(=S)NC1c1ccc(O)cc1)c1cc2ccccc2oc1=O (stereo not drawn) | 102% | 95.7% | 106% | 108% |  | 90% | 101% | 109% | 102% | 
N/C(=N\c1nc2ccccc2s1)NC(=O)Nc1ccccc1Br | -24.4% (active) | 8.79% (active) | 14.6% | -26.1% (active) |  | -61.3% (active) | -26.2% (active) | -24.9% (active) | -72.6% (active) | 
Cn1cc(-c2cc(N)n3nc(-c4cn(C)c5ncccc45)cc3n2)c2cccnc21 | -33.1% (active) | 86.5% | 104% | 79.5% |  | 77% | 51.9% | 81.9% | 43.7% | 
Cc1cc2nc3c4ccccc4n(CCNCCN(C)C)c3nc2cc1C | 31.2% | 53.3% | 36.3% | 5.46% (active) | 10.5% | 17.7% | 20.4% | 20.4% | -71.5% (active) | 
Cc1sc2c(c1C)C(c1ccc(Cl)cc1)=N[C@@H](CC(=O)NCCCCCNC(=O)COc1ccc(C3CCC(=O)NC3=O)cc1)c1nnc(C)n1-2 (stereo partly drawn) | 47.3% | 8.38% (active) | 23.7% | 73% |  | 3.85% (active) | 25.7% | 26.5% | -61.7% (active) | 
CCCCCCCCc1ccc(S(=O)(=O)Nc2ccc(CC)cc2C(=O)O)cc1 | 97.3% | 88% | 95.2% | 96.7% | 71% | 91.4% | 91.9% | 103% | 121% | 
N/C(=N\c1nc2ccccc2s1)NC(=O)Nc1ccc(Cl)cc1Cl | -83.4% (active) | -40.2% (active) | -51.3% (active) | -95.9% (active) |  | -78.6% (active) | -85.4% (active) | -78.6% (active) | -87.7% (active) | 
O=C(COc1ccc(NC(=O)Nc2ccc(Cl)c(Cl)c2)cc1)N=Nc1c(O)[nH]c2ccc(Cl)cc12 | -19.5% (active) | -42.8% (active) | -5.99% (active) | 14.1% | -30.5% (active) | -55.8% (active) | -39.1% (active) | -52.5% (active) | -54.4% (active) | 
Cc1ccccc1[C@H]1C(C(=O)c2ccc(Cl)cc2)C2(N[C@@H]1c1ccccc1)C(=O)Nc1ccc(Cl)cc12 (stereo partly drawn) | -56.2% (active) | -60.2% (active) | 22.1% | 1.55% (active) | -44.4% (active) | -48.6% (active) | -29.2% (active) | -39.3% (active) | -75.7% (active) | 
O=C(c1ccc(OCCN2CCOCC2)cc1)C1[C@H](c2ccc(Cl)cc2)[C@@H](c2ccccc2)NC12C(=O)Nc1ccc(Cl)cc12 (stereo partly drawn) | 37.9% | 48.3% | 55.6% | 10.1% | -11.8% (active) | 16.3% | 22.9% | 16.6% | -20.1% (active) | 
CN(C)CCn1c2ccccc2c2nc3cc(C(F)(F)F)ccc3nc21 | 34.6% | 53.2% | 40.3% | 8.31% (active) |  | 30.7% |  | 32.9% | 14% | 38.8
CCCCCCCCOc1cccc(S(=O)(=O)Nc2ccc(C)cc2C(=O)O)c1 | 96.3% | 98.4% | 94.5% | 98.4% | 80.1% | 86.5% | 84.2% | 99.4% | 112% | 
CN1CCc2c(sc3ncnc(N/N=C/c4ccc(Cl)cc4Cl)c23)C1 | 12.2% | -59.8% (active) | 29.2% | 10.1% | -47.2% (active) | -34.3% (active) | 31.4% | -93.9% (active) | -48% (active) | 
COc1cc2c(c(OC)c1OC)C(=O)CC(c1cccc(NC(=O)c3cc(NC(=O)[C@H](CO)NC(=O)OC(C)(C)C)ccc3Cl)c1)O2 (stereo partly drawn) | 37.3% | 33% | 42.5% | 34.3% | 39.7% | 27.6% | 58.2% | 42.8% | 43% | 
O=C(O)c1ccc(-c2ccc(/C=N/NC(=O)c3[nH]c4ccc(Br)cc4c3-c3ccccc3)s2)cc1 | 8.04% (active) | 22.8% | 20.4% | 0.163% (active) | -4.63% (active) | -1.38% (active) | 23.1% | 16.5% | 23.6% | 
CCCCSc1nc(Nc2ccc(S(N)(=O)=O)cc2)c(C#N)c(-c2ccc(Cl)cc2)n1 | 26.1% | 12.8% | 73.8% | 7.9% (active) |  | 63.8% |  | 23% | 55.2% | 10.6
CC(=O)OC[C@@]1(C)C2CC[C@]3(C)C(CC=C4C5CC(C)(C)CC[C@]5(C(=O)Nc5ccc(Br)cc5)CC[C@]43C)[C@@]2(C)C[C@@H](OC(C)=O)[C@@H]1OC(C)=O (stereo partly drawn) | 45.6% | 45.2% | 67.9% | 17% | 54.7% | 45.6% | 38.9% | 51.2% | 43.8% | 
COc1ccc(C(=O)/C=C/c2cccnc2)cc1S(N)(=O)=O | 22.3% | 77.3% | 52% | 19.9% | 56.5% | -67.8% (active) | 42.7% | 50.4% | 23.9% | 
C=C1CC[C@@H]2[C@]3(C)COC(c4cn[nH]c4-c4ccc(OC)cc4)O[C@@H]3CC[C@@]2(C)[C@@H]1C/C=C1/C(=O)OCC1O (stereo partly drawn) | -12.6% (active) | -45% (active) | 32.6% | -49.6% (active) | -34.5% (active) | -18.4% (active) | 7.46% (active) | -89.7% (active) | -83.1% (active) | 
CCN(CC)C(=O)N/C(N)=N/c1nc2ccccc2s1 | 34.5% | 39.4% | 81.4% | 67% | 72.2% | 51.2% | 62.9% | 63.2% | 86.4% | 
Cc1ccc(C2CC(c3ccc(S(=O)(=O)NCCNc4nc(Nc5ccc(F)cc5)nc(N(C)C)n4)cc3)=Nc3c(N)nc(N)nc3N2)cc1 (stereo not drawn) | 65.3% | 62.7% | 70.2% | 38.2% |  | 58.5% | 68.4% | 42% | 54.8% | 87.7
COc1cc2oc(-c3cccc(C(=O)Nc4cccc([N+](=O)[O-])c4)c3)cc(=O)c2c(OC)c1OC | 41.1% | -18.5% (active) | 40.2% | 32.3% | 6.73% (active) | -46% (active) | 23% | -22.9% (active) | 91% | 
S=C(Nc1ccccc1)Nc1ccc(OCc2nc3ccccc3[nH]2)cc1 | 37% | 79.9% | 63.6% | 31.3% | 74.8% | 2.87% (active) | 31% | 31.8% | 32.9% | 
Cc1ccc(S(=O)(=O)c2nc(S(=O)(=O)c3ccc(C)cc3)c(N3CCC(O)CC3)s2)cc1 | 62.5% | 84.6% | 77.3% | 46.2% |  | 19.7% |  | 77.1% | 98% | 97.5
COc1cc2oc(-c3cccc(C(=O)Nc4ccc(Cl)cc4)c3)cc(=O)c2c(OCC(=O)N[C@@H](Cc2ccccc2)C(=O)O)c1OC |  | 102% | 103% | 111% | 124% | 96.3% | 106% | 102% | 119% | 120
